Several values for one entry are separate records, joined by “and”; a condition that tells them apart may be missing. Identical values can stand only once. About 2,000 (0.91%) of roughly 220,000 compounds were called active. Roughly 2% stayed inconclusive and do not appear here. Only a sample is shown. Results with a measured potency or affinity are listed apart. Values without a mark were called inactive. No stated cut-off is given here; in the data, inconclusive means inhibition above about 80% without an active follow-up result; inactive means below that; test concentration not stated here.
experiment: M. tuberculosis H37Rv growth inhibitors, H37Rv strain (AID 1626); conditions: hits give high values, concentration not given here;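 further: bacteria incubated seven days before Alamar blue readout; 0% = bacteria only wells and 100% = bacteria with antibiotic wells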

Point of comparison: `Cc1ccc(SCC(=O)NCCSCc2ccccc2)cc1`, inhibition 7.41%. Against it:
- CCCN(CC1CC1)C(=S)Nc1ccc(C(C)=O)cc1 — lower, -2.45%
- COc1cc(-c2nn3c(C4CCCCC4)nnc3s2)cc(OC)c1OC — higher, 28.5%
- COc1ccc(-c2nn3c(C4CCCCC4)nnc3s2)cc1OC — lower, 4.71%
- Cc1nnc(Sc2cc(C(=O)NCCCOC(C)C)c3ccccc3n2)s1 — lower, 4.65%
- CCN1C(=O)C2(C(C#N)=C(N)Oc3n[nH]c(COC)c32)c2ccccc21 (configuration not stated) — lower, -1.31%
- Cc1ccc(CNCc2ccccc2Cl)cc1 — lower, 6.89%
- Cc1cccc2cc(CNCc3ccccc3)c(Cl)nc12 — lower, -2.86%
- Cc1cc(C)c(NC(=O)CSc2nc3ccc(NC(=O)CSc4nnnn4Cc4ccccc4)cc3s2)c(C)c1 — higher, 8.59%
- O=C(CCN1CCN(Cc2ccccc2)CC1)Nc1cccc(Cl)c1 — lower, -5.85%
- Cc1cc(C)c2c(CN3CCN(Cc4ccc5c(c4)OCO5)CC3)cc(=O)oc2c1 — higher, 23.5%
- Cc1ccc2c(CN3CCN(Cc4ccc5c(c4)OCO5)CC3)cc(=O)oc2c1C — lower, -3.12%
- CCOc1ccccc1NC(=O)CN1C(=O)CSC(C)C1=O (configuration not stated) — lower, 2.75%
- CNC(=S)N1N=C(c2ccc(C)cc2)CC1c1ccc(OC)cc1 (configuration not stated) — lower, 3.11%
- COC(=O)c1cn(C(=O)/C=C/c2ccc(OC)c(OC)c2)c2ccccc12 — lower, 4.86%
- c1ccc(Cn2c(CNc3nc4ccccc4n3CCN3CCCCC3)nc3ccccc32)cc1 — higher, 16.8%
- CCOC(=O)c1ccc(NC(=S)NNC(=O)C2(C)CC2(Cl)Cl)cc1 (configuration not stated) — lower, 1.27%
- CN1C(=O)C(=Cc2ccc(-c3cccc(Cl)c3)o2)C(=O)N(C)C1=O — lower, 5.04%
- O=C1/C(=C/c2ccco2)SC(=S)N1c1cccnc1 — lower, -3.57%
- N=C1S/C(=C\c2ccco2)C(=O)N1c1ccc2c(c1)OCO2 — lower, 3.8%
- O=C1OC(c2cccs2)=N/C1=C\c1ccc(-c2cccc(Cl)c2)o1 — lower, 4.3%
- O=S(=O)(c1cnc(Cl)c(Br)c1)N1CCN(c2ncccn2)CC1 — lower, -10.8%
- Cc1ccc(C(NC(=O)c2ccccc2)C(Cl)(Cl)Cl)cc1 (configuration not stated) — lower, 5.19%
- CC(=O)NC(O)C(=O)c1ccccc1 (configuration not stated) — lower, 3.23%
- O=Cc1cn(CC(=O)NCC2CCCO2)c2ccccc12 (configuration not stated) — lower, 2.23%
- Cc1occc1-c1nnc(SCC(=O)NC2CCCC2)n1-c1ccccc1 — lower, 2.16%
- CCOC(=O)CC(=O)CSc1ncnc2c1cnn2-c1ccccc1 — lower, -1.22%
- CCOC(=O)Cn1cnc2c(cnn2-c2ccc(Cl)cc2)c1=O — lower, -3.87%
- CC(=O)CSc1ncnc2c1cnn2-c1ccccc1 — lower, -1.25%
- CCOC(=O)CNC(=O)CSc1ncnc2c1cnn2-c1ccc(Cl)cc1 — higher, 14.2%
- CCN(CC)C(=O)CSc1ncnc2c1cnn2Cc1ccccc1 — lower, -79.5%
- CNC(=O)CSc1ncnc2c1cnn2-c1ccccc1 — lower, -3.44%
- CC(C)(C)C(=O)CSc1ncnc2c1cnn2-c1ccccc1 — higher, 9.82%
- NC(=O)CSc1ncnc2c1cnn2Cc1ccccc1 — lower, -0.76%
- COc1ccc(Cc2nnc(SCC(=O)N3CCCCC3)o2)cc1 — lower, 3.26%
- O=C1N(Cc2cccnc2)C[C@@H]2C[C@@H](c3cccc(C(F)(F)F)c3)N3CCC[C@@]123 — lower, 2.57%
- CCCCOc1nc2ccccc2nc1C(C#N)S(=O)(=O)c1ccccc1 (configuration not stated) — lower, -4.72%
- CN(c1ccc(OCC(=O)OCC(=O)NCc2ccco2)cc1)S(=O)(=O)c1ccc2ccccc2c1 — lower, -0.25%
- COc1ccccc1C(=O)C1CCCN(C(=O)c2snnc2C)C1 (configuration not stated) — lower, -0.23%
- CCOC(=O)CNC(=O)CSc1ncnc2c1cnn2-c1ccc(OC)cc1 — higher, 14.6%
- CCOC(=O)CNC(=O)CSc1ncnc2c1cnn2-c1ccc(C)cc1 — lower, -3.46%
- Cc1ccc(-n2ncc3c(SCC(=O)Nc4cc(C)on4)ncnc32)c(C)c1 — lower, 0.2%
- CSc1ncnc2c1cnn2-c1ccc(C)cc1C — higher, 11.1%
- COCc1cc(C)nc(Nc2ccc(C)c(C)c2)c1C#N — lower, -2.04%
- CC1=C(C(=O)Nc2ccccc2)C(c2ccco2)NC(=O)N1 (configuration not stated) — lower, -10.5%
- COc1cc(NC(=O)CN2C(=O)NC(C)(c3ccccc3)C2=O)c(C)cc1[N+](=O)[O-] (configuration not stated) — lower, 3.59%
- Cc1cc(C)n2c(SC/C(O)=C(\C#N)c3nc4ccccc4[nH]3)nnc2n1 — lower, -3.82%
- COc1ccc(C(=O)NCC2CCCO2)cc1OC (configuration not stated) — lower, -3.63%
- CC(COc1ccccc1Cc1ccccc1)N1CCCCC1 (configuration not stated) — lower, 1.05%
- CCOc1cc(N2CCOCC2)c(OCC)cc1NC(=O)c1ccc2ccccc2n1 — lower, 7.27%
- CCNc1nc(CN2CCCCC2)nc2scc(-c3ccccc3)c12 — higher, 10.7%
- CN(Cc1ccccc1)c1nc(CN2CCOCC2)nc2scc(-c3ccccc3)c12 — higher, 38.4%
- c1csc(-c2csc3nc(CN4CCOCC4)nc(NCc4ccc5c(c4)OCO5)c23)c1 — lower, -6.15%
- NC(=O)C1CC(O)CN1c1nc(CN2CCOCC2)nc2scc(-c3ccccc3)c12 (configuration not stated) — lower, -8.45%
- CC/C(=N\Nc1ccccc1)c1c(O)n(-c2ccccc2)c(=O)[nH]c1=O — higher, 47.3%
- Cc1cccc(NC(=O)c2nc[nH]c2C(=O)N[C@@H](C)C(=O)OC(C)(C)C)c1 — higher, 80%
- Cc1cccc(NC(=O)c2nc[nH]c2C(=O)N[C@@H](CC(C)C)C(=O)OC(C)(C)C)c1 — higher, 39%
- C[C@H](NC(=O)c1nc[nH]c1C(=O)N[C@H](C)c1ccccc1)C(=O)OCc1ccccc1 — lower, 2.36%
- C[C@H](NC(=O)c1[nH]cnc1C(=O)Nc1ccc(Cl)cc1)C(=O)OC(C)(C)C — higher, 52.4%
- Cc1cccc(NC(=O)c2nc[nH]c2C(=O)N[C@@H](Cc2ccccc2)C(=O)OCc2ccccc2)c1 — lower, -0.81%
- CNC(=O)c1[nH]cnc1C(=O)N[C@@H](C)C(=O)OCc1ccccc1 — lower, -1.09%

For `c1ccc(CN(CC2=NCCN2)c2ccccc2)cc1`, the inhibition was -7.61% and -7.26%.

— PubChem BioAssay AID1626 (SRMLSC, 2009)
